Measured values: PubChem BioAssay AID743445 (Broad Institute, 2014)
The whole screen tested about 310,000 compounds, of which about 1,700 (0.55%) were called active. Rule as the data show it: active = inhibition above about 50%; inactive = the rest. This excerpt belongs to a sample that is enriched for actives.

The compounds below were run against Histone-lysine N-methyltransferase NSD2 (Homo sapiens) (UniProt O96028) (assay: blockers of NSD2 lysine methylation activity – biochemical, AlphaScreen, single concentration, set 2, primary screen (AID 743445)). Conditions: NSD2 peptide methylation, 120 min, at 12.5 µM, active compounds read high.
Sequence of Histone-lysine N-methyltransferase NSD2 (Homo sapiens) (O96028 whole entry, looked up): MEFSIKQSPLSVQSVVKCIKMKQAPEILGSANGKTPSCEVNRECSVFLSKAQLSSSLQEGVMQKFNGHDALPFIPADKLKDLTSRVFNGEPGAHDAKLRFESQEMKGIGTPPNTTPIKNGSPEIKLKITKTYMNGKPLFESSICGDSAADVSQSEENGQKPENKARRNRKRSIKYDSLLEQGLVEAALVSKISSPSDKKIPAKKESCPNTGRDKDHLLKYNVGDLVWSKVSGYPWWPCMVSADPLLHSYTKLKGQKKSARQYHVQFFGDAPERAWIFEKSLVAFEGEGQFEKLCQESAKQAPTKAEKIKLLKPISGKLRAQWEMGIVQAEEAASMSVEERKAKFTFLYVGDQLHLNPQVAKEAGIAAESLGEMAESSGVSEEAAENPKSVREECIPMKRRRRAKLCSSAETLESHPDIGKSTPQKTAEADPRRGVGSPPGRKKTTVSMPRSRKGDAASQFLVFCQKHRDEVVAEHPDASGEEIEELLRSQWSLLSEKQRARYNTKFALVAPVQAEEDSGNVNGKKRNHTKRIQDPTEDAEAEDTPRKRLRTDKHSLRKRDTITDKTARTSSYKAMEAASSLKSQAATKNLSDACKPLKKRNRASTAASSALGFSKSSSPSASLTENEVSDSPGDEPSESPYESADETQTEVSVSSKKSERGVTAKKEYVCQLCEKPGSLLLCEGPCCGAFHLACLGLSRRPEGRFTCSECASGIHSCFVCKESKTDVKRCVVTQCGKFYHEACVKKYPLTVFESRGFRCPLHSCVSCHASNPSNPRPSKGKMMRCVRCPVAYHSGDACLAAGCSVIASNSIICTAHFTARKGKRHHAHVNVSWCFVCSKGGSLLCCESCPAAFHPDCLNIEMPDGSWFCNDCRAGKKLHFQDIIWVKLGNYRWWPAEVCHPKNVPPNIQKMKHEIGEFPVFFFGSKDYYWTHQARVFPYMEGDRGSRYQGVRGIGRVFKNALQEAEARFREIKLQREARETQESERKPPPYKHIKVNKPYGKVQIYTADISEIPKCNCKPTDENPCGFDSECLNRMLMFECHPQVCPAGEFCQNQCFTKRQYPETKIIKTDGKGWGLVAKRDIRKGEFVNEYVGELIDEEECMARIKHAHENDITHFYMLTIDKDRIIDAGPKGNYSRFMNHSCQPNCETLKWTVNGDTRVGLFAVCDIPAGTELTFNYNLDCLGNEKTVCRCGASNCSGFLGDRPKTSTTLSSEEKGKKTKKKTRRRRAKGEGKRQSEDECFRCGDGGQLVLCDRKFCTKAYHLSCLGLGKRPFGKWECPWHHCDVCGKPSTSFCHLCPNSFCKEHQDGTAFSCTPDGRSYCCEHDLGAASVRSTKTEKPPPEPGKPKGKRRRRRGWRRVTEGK
For `Nc1[nH][nH]c(=O)c1N=Nc1ccc2c(c1)OCO2`, the inhibition was 4.47% (inactive).
In the case of `COC(=O)[C@@H](Cc1ccccc1)NC(=O)NCCc1ccccc1`, the inhibition is reported as 0.664% (inactive).
In the case of `COc1ccc(-n2c(SCC(=O)Nc3ccc(C)c(Cl)c3)nc3ccccc3c2=O)cc1`, the inhibition is reported as 5.51% (inactive).
`CCn1c2ccccc2c2cc(NC(=O)CSc3nnc(-c4ccccc4)n3-c3ccc(C)cc3)ccc21` was tested, and the inhibition was 0.529% (inactive).
For `CCC1(C)N(O)C(C)(C)C(c2ccc(OC)cc2)=[N+]1[O-]` (stereo unspecified), the inhibition was -2.21% (inactive).
For `COc1ccc(S(=O)(=O)N2CCCC(C(=O)NCCCn3ccnc3)C2)cc1OC` (stereo unspecified), the inhibition was 57.8% (active).
`COc1ccc(N2CCN(CCNS(=O)(=O)c3ccc(C(C)(C)C)cc3)CC2)cc1` was tested, and the inhibition was 9.53% (inactive).
With `Cc1ccccc1S(=O)(=O)NC(=O)C1(C)CCN1C(=O)C1(c2ccccc2)CCCC1` (stereo unspecified) the inhibition was -0.963% (inactive).
In the case of `Cc1cccc(OCC(=O)Nc2ccccc2F)c1`, the inhibition is reported as 12.4% (inactive).
For `O=C(CSc1nc2c(c(=O)[nH]1)CCCC2)N1CCCCC1`, the inhibition was -1.56% (inactive).
For `Cc1occc1C(=O)N/N=C/c1ccc(-c2cccc([N+](=O)[O-])c2)o1`, the inhibition was 1.62% (inactive).
For `COc1ccc(NC(=O)C2Cc3c(-c4ccc(Cl)cc4)ccnc3O2)cc1` (stereo unspecified), the inhibition was 54.6% (active).
With `CC(=O)NC(=S)NNC(=O)c1ccc(Br)cc1` the inhibition was -3.53% (inactive).
`O=C(CSc1nnc(-c2ccccn2)n1-c1ccc(Cl)cc1)Nc1ccccc1-c1ccccc1` was tested, and the inhibition was -2.53% (inactive).
In the case of `N#Cc1ccc(CSc2nnc3ccccn23)cc1`, the inhibition is reported as -1.73% (inactive).
With `Cc1ccc(-n2c(COc3ccccc3)nnc2SCC(=O)Nc2ccc3c(c2)OCCO3)cc1` the inhibition was 5.45% (inactive).
In the case of `COc1cc(NC(=O)c2cc(-c3ccc(F)cc3OC(C)C)n[nH]2)cc(OC)c1OC`, the inhibition is reported as -1.66% (inactive).
For `CC1(C)Cc2c(sc3nnn(Cc4ccc(Cl)cc4Cl)c(=O)c23)CO1`, the inhibition was 8.41% (inactive).
For `CN(C)C(=O)N1CCN(C(=O)[C@@H](Cc2ccccc2)NC(=O)[C@H]2O[C@@H](n3ccc(N)nc3=O)[C@H](O)[C@@H]2O)CC1`, the inhibition was -3.38% (inactive).
`Cc1nn(-c2ccccc2)c(Cl)c1/C=N/NC(=O)c1nn(C)cc1[N+](=O)[O-]` was tested, and the inhibition was 6.06% (inactive).
For `Cc1ccc(C(=O)N(Cc2ccccn2)CC2CCCO2)cc1` (stereo unspecified), the inhibition was -6.08% (inactive).
For `O=C(NCC1COc2ccccc2O1)c1ccc(NC(=O)c2cc(F)ccc2F)cc1` (stereo unspecified), the inhibition was -0.735% (inactive).
With `CCNC(=O)C1(C)CCCN(C(=O)c2ccc3ccccc3n2)C1` (stereo unspecified) the inhibition was 104% (active).
For `COc1cc(/C=C/C(=O)n2cnc3ccccc32)cc(OC)c1OC`, the inhibition was 0.939% (inactive).
In the case of `COc1cccc(-c2cc(CNC(=O)[C@@H](Cc3ccccc3)NC(=O)[C@H]3O[C@@H](n4cnc(C(N)=O)n4)[C@H](O)[C@@H]3O)no2)c1`, the inhibition is reported as -0.483% (inactive).
For `CCN(CC)S(=O)(=O)c1ccc(N2CCN(C)CC2)c(NC(=O)Nc2ccccc2F)c1`, the inhibition was 78.4% (active).
In the case of `COc1ccccc1CCNC(=O)C1CCN(c2nc(C)cc(C)n2)CC1`, the inhibition is reported as -3.97% (inactive).
With `COc1ccc(CNC(=O)c2nnn(CC(=O)Nc3cc(C)cc(C)c3)c2N)cc1` the inhibition was 0.097% (inactive).
With `CCC(NC(=O)C1C2C=CC3(CN(Cc4ccccc4)C(=O)C13)O2)c1ccccc1` (stereo unspecified) the inhibition was -0.276% (inactive).
In the case of `COc1ccc(CSc2nnc(-c3cccc(C)c3)n2C)cc1`, the inhibition is reported as 0.584% (inactive).
For `CCN1CCCC1Cn1cnc2c([nH]c3cc(OC)ccc32)c1=O` (stereo unspecified), the inhibition was -4.76% (inactive).
In the case of `COc1ccc(C(C)NC(=O)C23CC4CC(CC(C4)C2)C3)cc1` (stereo unspecified), the inhibition is reported as 0.365% (inactive).
With `CCOc1ccccc1Nc1nnc(SCc2ccc(C(=O)OC)o2)s1` the inhibition was 103% (active).
`CCNC(=O)C1(C)CCN(C(=O)c2ccccc2)C1` (stereo unspecified) was tested, and the inhibition was -2.2% (inactive).
For `COC(=O)c1ccc(CSc2nnc(N)s2)o1`, the inhibition was -2.67% (inactive).
With `C=CCn1c(SCC(N)=O)nnc1-c1ccccc1OC` the inhibition was -2.46% (inactive).
With `Cc1nc2ccc(C(=O)N3CCN(C(=O)C(C)(C)C)CC3)cc2n1C1CCCC1` the inhibition was -2.3% (inactive).
With `O=C(CCS(=O)(=O)c1ccccc1)Nc1ccc(Cl)c(Cl)c1` the inhibition was -0.439% (inactive).
For `COC(=O)CCCCC1=CCC2C(=O)C=C(O)C2C1` (stereo unspecified), the inhibition was 62.2% (active).
For `Clc1ccc(C2=CSC3=Nc4cccc5cccc(c45)N23)cc1`, the inhibition was 125% (active).
For `C=CCn1c2c(c3ccccc31)CCC2`, the inhibition was 1.47% (inactive).
With `O=C1C=CC(=O)N1c1ccc(N2CCCCC2)cc1` the inhibition was 51.2% (active).
For `COc1ccc(-n2c(SCC(=O)Nc3ccc4c(c3)OCCO4)nnc2-c2ccc(Cl)cc2)cc1`, the inhibition was 3.06% (inactive).
In the case of `Nc1ccn([C@@H]2O[C@H](C(=O)N[C@H]3CCCCNC3=O)[C@@H](O)[C@H]2O)c(=O)n1`, the inhibition is reported as -3.79% (inactive).
For `COc1ccc(-n2c(COc3ccccc3)nnc2SCC(=O)Nc2ccc3c(c2)OCO3)cc1`, the inhibition was -0.703% (inactive).
In the case of `Cc1nc2c(OCc3cccc(Cl)c3)cccn2c1N(C)CC1CC1`, the inhibition is reported as 1.55% (inactive).
`CCOC(=O)N1CCC(NC(=O)C(NS(=O)(=O)c2ccc3c(c2)CCN3C(=O)CC)C(C)C)CC1` (stereo unspecified) was tested, and the inhibition was 17.1% (inactive).
For `CN(C)S(=O)(=O)c1cccc(C(=O)N/N=C\c2ccco2)c1`, the inhibition was 3.26% (inactive).
In the case of `Cc1ccc(-n2c(SCC(=O)Nc3ccc(S(=O)(=O)Nc4nccs4)cc3)nnc2-c2ccccn2)cc1`, the inhibition is reported as 10.5% (inactive).
`O=C(CN1CCOCC1)N/N=C/c1ccc(-c2ccc(Br)cc2)o1` was tested, and the inhibition was 4.03% (inactive).
In the case of `O=C(NCCC1=CCCCC1)C1CCN(S(=O)(=O)c2ccc(Cl)s2)CC1`, the inhibition is reported as -2.83% (inactive).
`O=C(Cc1cccs1)Nc1nnc(SCc2ccc(F)cc2)s1` was tested, and the inhibition was 0.676% (inactive).
`N#Cc1ccc(CSc2ncccn2)cc1` was tested, and the inhibition was 67.5% (active).
With `C[C@H]1CCC/C=C/C(=O)c2c(O)cc(O)cc2CC(=O)O1` the inhibition was 5.2% (inactive).
For `CCNC(=O)C1(C)CCCN(C(=O)c2c(C)noc2C)C1` (stereo unspecified), the inhibition was -2.53% (inactive).
With `Cc1cccc(NC(=O)CSCC(=O)Nc2nnc(C3CC3)s2)c1` the inhibition was 1.4% (inactive).
In the case of `OC(c1ccccc1)c1nc(-c2cnc3ccccc3c2)cs1` (stereo unspecified), the inhibition is reported as 2.58% (inactive).
In the case of `O=C(CCCCCN1C(=O)C2C3C=CC(C3)C2C1=O)Nc1ccccc1` (stereo unspecified), the inhibition is reported as -10.2% (inactive).
For `Cc1ccc(-c2nnc(SCC(=O)Nc3ccc(Oc4ccccc4)cc3)n2Cc2ccco2)cc1`, the inhibition was 0.417% (inactive).
For `Nn1c(SCC(=O)Nc2ccc(S(N)(=O)=O)cc2)nnc1-c1n[nH]c2c1CCC2`, the inhibition was -3.92% (inactive).
For `COc1ccc(CCNC(=O)CSc2nc3c([nH]2)c(=O)n(C)c(=O)n3C)cc1`, the inhibition was -8.19% (inactive).
For `O=[N+]([O-])c1ccccc1Nc1ccc(O)cc1`, the inhibition was 81% (active).
In the case of `COc1ccc(OC)c(-c2csc(-c3cccs3)n2)c1`, the inhibition is reported as 126% (active).
With `O=C(NC1CCCCCC1)C1CCN(C(=O)c2ccc(Cl)cc2)CC1` the inhibition was -0.793% (inactive).
`COC(=O)[C@H](Cc1ccccc1)NC(=O)Nc1ccc(OC)cc1` was tested, and the inhibition was -1.09% (inactive).
With `CCC(=O)N1CCc2cc(S(=O)(=O)CCC(=O)N3CCN(c4ccccc4F)CC3)ccc21` the inhibition was -2.83% (inactive).
In the case of `O=C(CSc1nc2ccccc2s1)N=Nc1c(O)[nH]c2ccccc12`, the inhibition is reported as 2.59% (inactive).
For `O=C(CSc1nnc(-c2cccc(Cl)c2)n1Cc1ccco1)Nc1ccc(OCc2ccccc2)cc1`, the inhibition was -1.47% (inactive).
With `O=C1C(Cl)=C(Oc2ccccc2)C(=O)c2ccccc21` the inhibition was 101% (active).
In the case of `O=C(CN1C(=O)c2ccc([N+](=O)[O-])cc2C1=O)Nc1nnc(C2CC2)s1`, the inhibition is reported as 57.6% (active).
For `O=C(Nc1ccccc1C(=O)Nc1ccc(F)cc1)c1ccccc1F`, the inhibition was 0.274% (inactive).
With `O=C(NCc1ccco1)C1(c2ccc(Cl)cc2)CCCC1` the inhibition was 3.15% (inactive).
In the case of `CCOc1cc(NC(=S)NCCCOC)c(OCC)cc1NC(=O)c1ccco1`, the inhibition is reported as 1.89% (inactive).
In the case of `CCOC(=O)c1c(C)[nH]c2c1-c1ccccc1C(=O)C2=O`, the inhibition is reported as 82.9% (active).
With `CCOc1ccc(Oc2c(Cl)cnn(-c3ccc(C)cc3)c2=O)cc1` the inhibition was -2.84% (inactive).
In the case of `Cc1cccc(N2C(=O)c3cccnc3C2=O)c1`, the inhibition is reported as -1.99% (inactive).
`O=C(NCc1ccco1)c1nc(-c2ccccc2)n(-c2ccccc2)n1` was tested, and the inhibition was 59.6% (active).
In the case of `O=S(=O)(Nc1ccc(C(O)(C(F)(F)F)C(F)(F)F)cc1)c1ccc(-c2ccccn2)s1`, the inhibition is reported as 11.8% (inactive).
With `CN(C(=O)CCN1C(=O)/C(=C/c2ccccc2F)SC1=S)C1CCS(=O)(=O)C1` (stereo unspecified) the inhibition was -1.43% (inactive).
For `Cc1ccc(Cn2cc(COC(=O)N(C)Cc3ccccc3)nn2)cc1`, the inhibition was -1.9% (inactive).
With `CCN1CCCC1CNc1ncnc2c1[nH]c1ccc(F)cc12` (stereo unspecified) the inhibition was 74.6% (active).
With `CCc1nc2c(OCCOc3ccccc3)cccn2c1N(C=O)Cc1ccc(OC)cc1` the inhibition was -1.53% (inactive).
For `COc1ccc(OC)c(NC(=O)CCN2CCC(C)CC2)c1`, the inhibition was 0.958% (inactive).
`COCC(C)n1c(SCc2ccc(C(=O)OC)o2)nc2ccccc2c1=O` (stereo unspecified) was tested, and the inhibition was -0.047% (inactive).
With `COc1ccc(C(=O)CSc2nnc(-c3cnccn3)n2-c2ccc(C)cc2)cc1` the inhibition was -4.12% (inactive).
In the case of `CCCOc1ccc(F)cc1-c1cc(C(=O)NCc2ccc(F)cc2)[nH]n1`, the inhibition is reported as 19.4% (inactive).
With `CC(C)(C)CC(=O)Nc1nc(C(N)Cc2ccc(C(F)(F)F)cc2)cs1` (stereo unspecified) the inhibition was 14% (inactive).
With `CSc1ccc(CN2CCC2(C)C(=O)Nc2ccc(C)c(O)c2)cc1` (stereo unspecified) the inhibition was -2.34% (inactive).
`COC(=O)c1ccccc1-n1cc(COC(=O)NCCc2ccccc2)nn1` was tested, and the inhibition was -1.58% (inactive).
`O=C(NCc1ccc(Cl)cc1)C1CCCN(c2nc3ccccc3o2)C1` (stereo unspecified) was tested, and the inhibition was -10.7% (inactive).
For `CCOC(=O)c1nnn(-c2nonc2OC)c1-c1ccccc1`, the inhibition was 113% (active).
